Experimental findings from PubChem BioAssay are described below.

Active and inactive are the calls of the source.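 How the source made its calls, unless noted: active means compound raises GLP1 secretion from the human gut endocrine cells, with no numeric limit stated; inactive means the rest.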

Test [1] in a line: stimulators of nuclear beta-catenin in C2C12, primary screen, imaging, WNT3A-conditioned medium, mouse C2C12, NPC library (AID 1117326; in the data active means nuclear beta-catenin stimulation mostly above about 4.2%, no sharp cut-off; inactive means mostly below about 10%; further: reference of the scale not given here). As to conditions: stronger effect = higher value.
A short description of test [2]: stimulators of insulin release from INS-1E, primary screen, cell-based, 5 mM glucose, NPC library (AID 1117329;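 active means compound raises insulin release from rat beta cells at 5 mM glucose, no numeric limit stated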; further: reference of the scale not given here). The settings on record: rat INS-1E insulin secretion, at 10 µM, stronger effect = higher value.
Test [3] in a line: growth inhibition of GSK3B-pretreated HCT116 cells – cell-based, CellTiter-Glo, 0.2 to 20 µM (AID 1117336;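 active means compounds lowering colon cancer cell viability after pretreatment blocking the GSK3B kinase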). The settings on record: HCT116 viability after GSK3B inhibitor, at 20 µM, stronger effect = higher value.
Test [4] in a line: inhibition of endothelial tube formation, primary screen, imaging, VEGF stimulated, CD31 staining, tube area, NPC library (AID 1117340;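 active means compound that reduces growth-factor-driven endothelial tube area in a mixed cell culture, no cutoff stated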). As to conditions: VEGF-stimulated ADSC/ECFC co-culture, at 10 µM, stronger effect = higher value.
Test [5] can be described thus: glucagon-like peptide 1 release enhancers, primary assay, NCI-H716 cell line, NPC library (AID 1117341). Further: reference of the scale not given here. The settings on record: NCI-H716 cells, at 10 µM, stronger effect = higher value.
Test [6] in a line: HCT116 colon cancer cell growth inhibition, primary screen, CellTiter-Glo luminescence, NPC library (AID 1117342;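 active means compounds that lower survival of HCT116 colon cancer cells in the luminescence readout, no numeric limit stated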). The settings on record: at 20 µM (top of the series).
A short description of test [7]: CellTiter-Glo luminescent readout of SW480 viability loss, NPC library primary (AID 1117343;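 active means compounds that lower viability of the colon cancer cells in the luminescence readout, with no numeric limit stated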). As to conditions: CellTiter-Glo luminescence; at 20 µM (top of the series).
A short description of test [8]: decreased DLD-1 cellular survival, CellTiter-Glo luminescent readout, NPC compound collection, primary HTS (AID 1117346;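 active means compounds that lower survival of DLD-1 colon cancer cells in the luminescence readout, no cutoff given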). As to conditions: DLD-1 viability, CellTiter-Glo luminescence; at 20 µM (top of the series).

Consider `O=C(c1cc(O)c(O)c(O)c1)c1ccc(O)c(O)c1O`, for which the nuclear beta-catenin stimulation is 1% (inactive) in test [1] (at 10 µM) and 17.1% in test [1] (stimulation, at 2 µM). Also, the insulin secretion stimulation in test [2] was 6.1% (inactive). For the same molecule, the viability decrease in test [3] is 98.2% (active). In addition, the tube area decrease in test [4] is 8.9% (inactive). The GLP1 secretion stimulation in test [5] is 4.8% (inactive). Moreover, in test [6], the inhibition of viability is 69.7% (active). The viability decrease (inhibition) is 103% (active) in test [7] and 58.6% (active) in test [8].
`O=C(c1ccccc1)C(O)c1ccccc1` (stereo unspecified): the nuclear beta-catenin stimulation in test [1] (at 10 µM) was 0.5% (inactive); in test [1] (stimulation, at 2 µM), 0.8%. The insulin secretion stimulation in test [2] was -1.6% (inactive). Further, the viability decrease in test [3] is -1.05% (inactive). Also, the tube area decrease in test [4] was -9.2% (inactive). Moreover, the GLP1 secretion stimulation in test [5] is -0.3% (inactive). The inhibition of viability in test [6] was 2.8% (inactive). Besides, the viability decrease (inhibition) was 9.2% (inactive) in test [7] and 6.95% (inactive) in test [8].
As to `O=C(NCN1CCOCC1)c1cnccn1`, the nuclear beta-catenin stimulation was 1.4% (inactive) in test [1] (at 10 µM) and 0.7% in test [1] (stimulation, at 2 µM). Further, in test [2], the insulin secretion stimulation is 0.2% (inactive). Also, the viability decrease in test [3] was 15.3% (inactive). The tube area decrease in test [4] was 7.8% (inactive). The GLP1 secretion stimulation in test [5] is -2.9% (inactive). Further, in test [6], the inhibition of viability was 29.4% (inactive). The viability decrease (inhibition) was 40.1% (inactive) in test [7] and 8.3% (inactive) in test [8].
On to `CC1(C)S[C@@H]2[C@H](NC(=O)Cc3ccccc3)C(=O)N2[C@H]1C(=O)O` (tested in a mixture with another compound), for which the nuclear beta-catenin stimulation in test [1] (at 10 µM) is 0.8% (inactive); in test [1] (stimulation, at 2 µM) it was -0.3%. Also, the insulin secretion stimulation in test [2] was -0.8% (inactive). Also, in test [3], the viability decrease is -4.9% (inactive). For the same molecule, the tube area decrease in test [4] was -6.3% (inactive). Moreover, in test [5], the GLP1 secretion stimulation is -3.4% (inactive). Also, the inhibition of viability in test [6] was -7.93% (inactive). Moreover, the values for the viability decrease (inhibition) in test [7] and in test [8] were -25.3% (inactive) and -12.1% (inactive), respectively.
As to `CCCCCC[C@@H](CCC)C(=O)O`, the nuclear beta-catenin stimulation in test [1] (at 10 µM) is -0.3% (inactive); in test [1] (stimulation, at 2 µM), -0.9%. Besides, the insulin secretion stimulation in test [2] was 0.3% (inactive). Also, in test [3], the viability decrease was 1.2% (inactive). Moreover, the tube area decrease in test [4] was -29.5% (inactive). For the same molecule, the GLP1 secretion stimulation in test [5] was 3.5% (inactive). Further, the inhibition of viability in test [6] was 17.7% (inactive). The values for the viability decrease (inhibition) in test [7] and in test [8] were 14% (inactive) and 16.9% (inactive), respectively.
`CCCCN(CCCC)C(C(N)=O)c1ccc(OC)cc1` (stereo unspecified): the nuclear beta-catenin stimulation is 0% (inactive) in test [1] (at 10 µM) and -1.4% in test [1] (stimulation, at 2 µM). Besides, in test [2], the insulin secretion stimulation is 36.4% (active). In test [3], the viability decrease is -5.1% (inactive). Further, the tube area decrease in test [4] is 6.6% (inactive). The GLP1 secretion stimulation in test [5] was 2.1% (inactive). Also, in test [6], the inhibition of viability is 30.2% (inactive). The values for the viability decrease (inhibition) in test [7] and in test [8] were 10.2% (inactive) and 2.6% (inactive), respectively.
For `COC(=O)c1ccc(NC(C)=O)cc1OC`, the nuclear beta-catenin stimulation was -0.5% (inactive) in test [1] (at 10 µM) and -1.4% in test [1] (stimulation, at 2 µM). Further, the insulin secretion stimulation in test [2] was -1.4% (inactive). Moreover, in test [3], the viability decrease was 13.4% (inactive). For the same molecule, the tube area decrease in test [4] is -3.1% (inactive). Moreover, the GLP1 secretion stimulation in test [5] is -1.8% (inactive). Besides, the inhibition of viability in test [6] was 1.7% (inactive). For the same molecule, the viability decrease (inhibition) was -18.6% (inactive) in test [7] and -4.9% (inactive) in test [8].
As for `O=C(CCCCCCCCC#CI)Oc1ccccc1`, the nuclear beta-catenin stimulation in test [1] (at 10 µM) is 3% (inactive); in test [1] (stimulation, at 2 µM), 0.2%. The insulin secretion stimulation in test [2] is -1.7% (inactive). In addition, in test [3], the viability decrease is 56% (active). The tube area decrease in test [4] is 13% (inactive). For the same molecule, the GLP1 secretion stimulation in test [5] was 0.3% (inactive). For the same molecule, the inhibition of viability in test [6] was -7.3% (inactive). The values for the viability decrease (inhibition) in test [7] and in test [8] were 68.3% (active) and 63.9% (active), respectively.
Regarding `CC(C(O)c1ccccc1)N(C)CCOC(c1ccccc1)c1ccccc1` (stereo unspecified), the nuclear beta-catenin stimulation in test [1] (at 10 µM) is 4.3% (inactive); in test [1] (stimulation, at 2 µM), 2.3%. In addition, the insulin secretion stimulation in test [2] is 2.45% (inactive). The viability decrease in test [3] was 77.3% (active). Also, the tube area decrease in test [4] is 14.1% (inactive). Moreover, the GLP1 secretion stimulation in test [5] was 7.4% (inactive). Moreover, the inhibition of viability in test [6] is 86.9% (active). Moreover, the viability decrease (inhibition) in test [7] is 133% (active); in test [8], 81.5% (active).
`CCOC(=O)c1c(N)sc2c1CCN(Cc1ccccc1)C2`: the nuclear beta-catenin stimulation in test [1] (at 10 µM) was 0.4% (inactive); in test [1] (stimulation, at 2 µM) it was 0.3%. Besides, the insulin secretion stimulation in test [2] was -0.1% (inactive). The viability decrease in test [3] was 21.9% (inactive). Moreover, the tube area decrease in test [4] is 33.8% (inactive). Besides, the GLP1 secretion stimulation in test [5] was 0.5% (inactive). For the same molecule, in test [6], the inhibition of viability was 47.3% (inactive). Also, the viability decrease (inhibition) was 84.1% (active) in test [7] and 31.8% (active) in test [8].
Regarding `O=C(CN1CCN(Cc2ccc3c(c2)OCO3)CC1)N1c2ccccc2Sc2ccccc21`, the nuclear beta-catenin stimulation in test [1] (at 10 µM) is 0.2% (inactive); in test [1] (stimulation, at 2 µM), 2.2%. In addition, the insulin secretion stimulation in test [2] is 7.5% (inactive). Further, the viability decrease in test [3] was 63.5% (active). In addition, the tube area decrease in test [4] is 7.5% (inactive). Moreover, in test [5], the GLP1 secretion stimulation was 16.3% (inactive). Moreover, the inhibition of viability in test [6] is 67.4% (active). In addition, the viability decrease (inhibition) in test [7] was 126% (active); in test [8], 76.8% (active).
Take `CN[C@H](CC(C)C)C(=O)N[C@H]1C(=O)N[C@@H](CC(N)=O)C(=O)N[C@H]2C(=O)N[C@H]3C(=O)N[C@H](C(=O)N[C@H](C(=O)O)c4cc(O)cc(O)c4-c4cc3ccc4O)[C@H](O)c3ccc(c(Cl)c3)Oc3cc2cc(c3O[C@@H]2OC(CO)[C@@H](O)[C@H](O)[C@@H]2O[C@H]2C[C@](C)(N)[C@H](O)[C@H](C)O2)Oc2ccc(cc2Cl)[C@H]1O` (stereo partly specified): the nuclear beta-catenin stimulation in test [1] (at 10 µM) was -0.7% (inactive); in test [1] (stimulation, at 2 µM), 2.4%. In addition, the insulin secretion stimulation in test [2] was -0.1% (inactive). Besides, the viability decrease in test [3] was -6.3% (inactive). The tube area decrease in test [4] was 7.3% (inactive). Moreover, the GLP1 secretion stimulation in test [5] was -0.9% (inactive). Also, in test [6], the inhibition of viability was -1.3% (inactive). Further, the figures for the viability decrease (inhibition) in test [7] and in test [8] were 5% (inactive) and -10% (inactive), respectively.
Regarding `CC(=O)Nc1ccn(C2COC(COC(=O)c3ccccc3)O2)c(=O)n1` (stereo unspecified), the nuclear beta-catenin stimulation in test [1] (at 10 µM) is 8.2% (inactive); in test [1] (stimulation, at 2 µM), -0.9%. For the same molecule, the insulin secretion stimulation in test [2] was 1% (inactive). In addition, the viability decrease in test [3] is 54% (active). Further, the tube area decrease in test [4] was 100% (active). In test [5], the GLP1 secretion stimulation is 1.2% (inactive). Also, the inhibition of viability in test [6] is 56.5% (active). The viability decrease (inhibition) was 26.9% (inactive) in test [7] and 29.9% (inactive) in test [8].
Regarding `CC(C)C[C@@H](N)C(=O)O`, the nuclear beta-catenin stimulation was 3.4% (inactive) in test [1] (at 10 µM) and 1.7% in test [1] (stimulation, at 2 µM). In test [2], the insulin secretion stimulation is -0.8% (inactive). For the same molecule, the viability decrease in test [3] is -7.15% (inactive). Also, in test [4], the tube area decrease was 11.2% (inactive). Also, the GLP1 secretion stimulation in test [5] was 0.3% (inactive). Also, in test [6], the inhibition of viability was 9.1% (inactive). Besides, the viability decrease (inhibition) in test [7] is 3.6% (inactive); in test [8], -1.8% (inactive).
